# In the supplement of paper PMC8728848:
# The entries come from a sample that favours the strongest signals as a whole.
# B1: Epa13 (Candida glabrata) (protein)
# chain: MGSSHHHHHHSSGLVPRGSHMASDSSENGYAHGCSPSIRAKLKPGLSMEIYSYALRPTDDHCWDSAYLDPMFPRTGYLTHKLLGKAEGIIGPLNFLAKNPACIPAVSTLPLAFHFPKPFTITNFTMLLYGYLSPKKTGKYTFKLLADDLLLMNFGADNAFDCCSHDATKDNIGEYVAYSVWPGVNKNVTVYLESGIYYPLRLFFNNRDAIAQLDFAYYFNDSPIRQTDFSGMFFSIPDSVKCPANI
# Key:
# Assay in all cases: glycan array binding signal (z-score within array); higher = stronger binding
# Details in all cases: glycan notation: IUPAC condensed, linker removed
# [1] = target: Fuc(a1-2)Gal(b1-3)GalNAc(b1-3)Gal
# Procedure, shortened: (§1)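 From the Consortium for Functional Glycomics database, 3228 arrays were curated, keeping only those whose protein sequence was available. Binding is given as a within-array Z-score averaged across arrays sharing a protein sequence and across linkers. Negative Z-scores can be read as non-binding.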
# [2] = target: Fuc(a1-2)Gal(b1-3)[Fuc(a1-4)]GlcNAc(b1-3)[Fuc(a1-3)[Gal(b1-4)]GlcNAc(b1-6)]Gal(b1-4)Glc
# Procedure, shortened: as §1
# [3] = target: Fuc(a1-2)Gal(b1-4)GlcNAc(b1-2)Man
# Procedure, shortened: as §1
# [4] = target: Fuc(a1-2)Gal(b1-4)[Fuc(a1-3)]GlcNAc(b1-3)GalNAc
# Procedure, shortened: as §1
# [5] = target: Fuc(a1-2)Gal(b1-4)[Fuc(a1-3)]GlcNAc(b1-3)[Neu5Ac(a2-6)Gal(b1-4)GlcNAc(b1-6)]Gal(b1-4)Glc
# Procedure, shortened: as §1
# [6] = target: Fuc(a1-2)[Gal(a1-3)]Gal(b1-4)Glc
# Procedure, shortened: as §1
# [7] = target: Fuc(a1-2)[Gal(a1-3)]Gal(b1-4)[Fuc(a1-3)]GlcNAc
# Procedure, shortened: as §1
# [8] = target: Fuc(a1-2)[Gal(a1-4)]Gal(b1-4)GlcNAc
# Procedure, shortened: as §1
# [9] = target: Fuc(a1-2)[GalNAc(a1-4)]Gal(b1-4)GlcNAc
# Procedure, shortened: as §1
# [10] = target: Fuc(a1-3)[Gal(b1-4)]GlcNAc
# Procedure, shortened: as §1
# [11] = target: Fuc(a1-3)[Gal(b1-4)]GlcNAc(b1-2)Man
# Procedure, shortened: as §1
# [12] = target: Fuc(a1-3)[Gal(b1-4)]GlcNAc(b1-3)Gal(b1-4)[Fuc(a1-3)]GlcNAc(b1-3)Gal(b1-4)[Fuc(a1-3)]GlcNAc
# Procedure, shortened: as §1
# [13] = target: Fuc(a1-3)[Gal3S(b1-4)]GlcNAc
# Procedure, shortened: as §1
# [14] = target: Gal(a1-3)Gal(b1-3)GlcNAc(b1-6)GalNAc
# Procedure, shortened: as §1
# [15] = target: Gal(a1-3)Gal(b1-4)GlcNAc(b1-2)Man
# Procedure, shortened: as §1
# [16] = target: Gal(a1-3)Gal(b1-4)GlcNAc(b1-2)Man(a1-3)[Gal(a1-3)Gal(b1-4)GlcNAc(b1-2)Man(a1-6)]Man(b1-4)GlcNAc(b1-4)GlcNAc
# Procedure, shortened: as §1
# [17] = target: Gal(a1-3)Gal(b1-4)GlcNAc(b1-3)GalNAc
# Procedure, shortened: as §1
# [18] = target: Gal(a1-3)[Gal(a1-4)]Gal(b1-4)GlcNAc
# Procedure, shortened: as §1
# [19] = target: Gal(a1-4)Gal(b1-3)GlcNAc(b1-2)Man(a1-3)[Gal(a1-4)Gal(b1-3)GlcNAc(b1-2)Man(a1-6)]Man(b1-4)GlcNAc(b1-4)GlcNAc
# Procedure, shortened: as §1
# Gal(a1-4)Gal(b1-4)Glc = target: Gal(a1-4)Gal(b1-4)Glc
# Procedure, shortened: as §1
# Gal(a1-4)Gal(b1-4)GlcNAc = target: Gal(a1-4)Gal(b1-4)GlcNAc
# Procedure, shortened: as §1
# [20] = target: Gal(a1-4)Gal(b1-4)GlcNAc(b1-2)Man(a1-3)[Gal(a1-4)Gal(b1-4)GlcNAc(b1-2)Man(a1-6)]Man(b1-4)GlcNAc(b1-4)GlcNAc
# Procedure, shortened: as §1
# Gal(a1-4)GlcNAc = target: Gal(a1-4)GlcNAc
# Procedure, shortened: as §1
# Gal(a1-6)Glc = target: Gal(a1-6)Glc
# Procedure, shortened: as §1
# Gal(b1-2)Gal = target: Gal(b1-2)Gal
# Procedure, shortened: as §1
# [21] = target: Gal(b1-3)GalNAc(a1-3)[Fuc(a1-2)]Gal(b1-4)GlcNAc
# Procedure, shortened: as §1
# [22] = target: Gal(b1-3)GlcNAc(b1-3)Gal(b1-4)GlcNAc
# Procedure, shortened: as §1
# [23] = target: Gal(b1-3)GlcNAc(b1-6)Gal(b1-4)GlcNAc
# Procedure, shortened: as §1
# [24] = target: Gal(b1-3)GlcNAc(b1-6)[Gal(b1-3)]GalNAc
# Procedure, shortened: as §1
# Gal(b1-4)Glc6S = target: Gal(b1-4)Glc6S
# Procedure, shortened: as §1
# [25] = target: Gal(b1-4)GlcNAc(a1-6)Gal(b1-4)GlcNAc
# Procedure, shortened: as §1
# [26] = target: Gal(b1-4)GlcNAc(b1-2)[Gal(b1-4)GlcNAc(b1-6)]Man(a1-6)[GlcNAc(b1-4)][Gal(b1-4)GlcNAc(b1-2)[Gal(b1-4)GlcNAc(b1-4)]Man(a1-3)]Man(b1-4)GlcNAc(b1-4)[Fuc(a1-6)]GlcNAc
# Procedure, shortened: as §1
# [27] = target: Gal(b1-4)GlcNAc(b1-3)Gal(b1-4)GlcNAc
# Procedure, shortened: as §1
# Gal4S6S(b1-4)GlcNAc = target: Gal4S6S(b1-4)GlcNAc
# Procedure, shortened: as §1
# Gal6S(b1-4)GlcNAc = target: Gal6S(b1-4)GlcNAc
# Procedure, shortened: as §1
# Gal6S(b1-4)GlcNAc6S = target: Gal6S(b1-4)GlcNAc6S
# Procedure, shortened: as §1
# [28] = target: GalNAc(b1-3)Gal(a1-4)Gal(b1-4)GlcNAc
# Procedure, shortened: as §1
# Glc(a1-4)Glc = target: Glc(a1-4)Glc
# Procedure, shortened: as §1
# [29] = target: GlcNAc(a1-4)Gal(b1-4)GlcNAc(b1-3)Gal(b1-4)GlcNAc
# Procedure, shortened: as §1
# [30] = target: GlcNAc(a1-4)Gal(b1-4)GlcNAc(b1-3)Gal(b1-4)[Fuc(a1-3)]GlcNAc(b1-3)Gal(b1-4)[Fuc(a1-3)]GlcNAc
# Procedure, shortened: as §1
# [31] = target: GlcNAc(b1-2)Man(a1-3)[GlcNAc(b1-4)][GlcNAc(b1-2)Man(a1-6)]Man(b1-4)GlcNAc(b1-4)[Fuc(a1-6)]GlcNAc
# Procedure, shortened: as §1
# [32] = target: GlcNAc(b1-2)[GlcNAc(b1-4)]Man(a1-3)[GlcNAc(b1-2)Man(a1-6)]Man(b1-4)GlcNAc(b1-4)GlcNAc
# Procedure, shortened: as §1
# [33] = target: GlcNAc(b1-2)[GlcNAc(b1-4)]Man(a1-3)[GlcNAc(b1-4)][GlcNAc(b1-2)Man(a1-6)]Man(b1-4)GlcNAc(b1-4)GlcNAc
# Procedure, shortened: as §1
# GlcNAc(b1-3)Gal = target: GlcNAc(b1-3)Gal
# Procedure, shortened: as §1
# [34] = target: GlcNAc(b1-3)Gal(b1-4)GlcNAc(b1-2)[GlcNAc(b1-3)Gal(b1-4)GlcNAc(b1-6)]Man(a1-6)[GlcNAc(b1-3)Gal(b1-4)GlcNAc(b1-2)Man(a1-3)]Man(b1-4)GlcNAc(b1-4)GlcNAc
# Procedure, shortened: as §1
# [35] = target: Neu5Ac(a2-3)Gal(b1-4)GlcNAc(b1-2)Man(a1-3)[Neu5Ac(a2-6)Gal(b1-4)GlcNAc(b1-2)Man(a1-6)]Man(b1-4)GlcNAc(b1-4)GlcNAc
# Procedure, shortened: as §1
# [36] = target: Neu5Ac(a2-3)Gal6S(b1-4)[Fuc(a1-3)]GlcNAc
# Procedure, shortened: as §1
# [37] = target: Neu5Ac(a2-6)Gal(b1-4)GlcNAc(b1-2)Man(a1-3)[GlcNAc(b1-2)Man(a1-6)]Man(b1-4)GlcNAc(b1-4)GlcNAc
# Procedure, shortened: as §1
# [38] = target: Neu5Ac(a2-6)Gal(b1-4)GlcNAc(b1-3)Gal(b1-4)GlcNAc
# Procedure, shortened: as §1
# [39] = target: Neu5Ac(a2-6)Gal(b1-4)GlcNAc(b1-3)Gal(b1-4)GlcNAc(b1-3)GalNAc
# Procedure, shortened: as §1
# [40] = target: Neu5Ac(a2-6)Gal(b1-4)GlcNAc(b1-6)[Gal(b1-3)]GalNAc
# Procedure, shortened: as §1
# [41] = target: Neu5Ac(a2-8)Neu5Ac(a2-3)Gal(b1-4)GlcNAc
# Procedure, shortened: as §1
# Neu5Ac(b2-6)GalNAc = target: Neu5Ac(b2-6)GalNAc
# Procedure, shortened: as §1
binder,measurement,setting,value
B1,glycan array binding signal (z-score),[1],0.112
same,glycan array binding signal (z-score),[2],-0.604
same,glycan array binding signal (z-score),[3],0.385
same,glycan array binding signal (z-score),[4],2.14
same,glycan array binding signal (z-score),[5],-0.526
same,glycan array binding signal (z-score),[6],-0.047
same,glycan array binding signal (z-score),[7],0.02
same,glycan array binding signal (z-score),[8],9.27
same,glycan array binding signal (z-score),[9],-0.453
same,glycan array binding signal (z-score),[10],-0.454
same,glycan array binding signal (z-score),[11],-0.124
same,glycan array binding signal (z-score),[12],-0.429
same,glycan array binding signal (z-score),[13],-0.351
same,glycan array binding signal (z-score),[14],1.13
same,glycan array binding signal (z-score),[15],0.125
same,glycan array binding signal (z-score),[16],4.93
same,glycan array binding signal (z-score),[17],0.561
same,glycan array binding signal (z-score),[18],1.47
same,glycan array binding signal (z-score),[19],4.04
same,glycan array binding signal (z-score),Gal(a1-4)Gal(b1-4)Glc,3.52
same,glycan array binding signal (z-score),Gal(a1-4)Gal(b1-4)GlcNAc,4.15
same,glycan array binding signal (z-score),[20],5.18
same,glycan array binding signal (z-score),Gal(a1-4)GlcNAc,7.08
same,glycan array binding signal (z-score),Gal(a1-6)Glc,13.2
same,glycan array binding signal (z-score),Gal(b1-2)Gal,4.04
same,glycan array binding signal (z-score),[21],-0.314
same,glycan array binding signal (z-score),[22],-0.418
same,glycan array binding signal (z-score),[23],-0.113
same,glycan array binding signal (z-score),[24],-0.014
same,glycan array binding signal (z-score),Gal(b1-4)Glc6S,0.255
same,glycan array binding signal (z-score),[25],0.075
same,glycan array binding signal (z-score),[26],-0.476
same,glycan array binding signal (z-score),[27],-0.291
same,glycan array binding signal (z-score),Gal4S6S(b1-4)GlcNAc,-0.32
same,glycan array binding signal (z-score),Gal6S(b1-4)GlcNAc,0.111
same,glycan array binding signal (z-score),Gal6S(b1-4)GlcNAc6S,2.69
same,glycan array binding signal (z-score),[28],-0.05
same,glycan array binding signal (z-score),Glc(a1-4)Glc,-0.521
same,glycan array binding signal (z-score),[29],0.04
same,glycan array binding signal (z-score),[30],-0.218
same,glycan array binding signal (z-score),[31],0.145
same,glycan array binding signal (z-score),[32],-0.393
same,glycan array binding signal (z-score),[33],-0.299
same,glycan array binding signal (z-score),GlcNAc(b1-3)Gal,-0.445
same,glycan array binding signal (z-score),[34],0.485
same,glycan array binding signal (z-score),[35],-0.354
same,glycan array binding signal (z-score),[36],-0.54
same,glycan array binding signal (z-score),[37],-0.413
same,glycan array binding signal (z-score),[38],-0.07
same,glycan array binding signal (z-score),[39],-0.142
same,glycan array binding signal (z-score),[40],-0.381
same,glycan array binding signal (z-score),[41],-0.449
same,glycan array binding signal (z-score),Neu5Ac(b2-6)GalNAc,-0.624
